Results reported in PubChem BioAssay (NCI).
Compounds without any hit were thinned out: in the full panel of roughly 83,000, 20% have a hit.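 In brief: 96-well plates, 48 h treatment, single concentration, percent growth endpoint.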 Calls of active or inactive are those of the source. Rule for the calls: active = growth percent below 10; inactive = the rest.

Experiments:
Experiment in all cases: NCI-60 one-dose screen, 48 h (100 = growth as untreated, 0 = no growth, -100 = all killed)
Conditions in all cases: 10 µM
[1] = test system: DU-145 prostate
[2] = test system: K-562 leukemia
[3] = test system: MALME-3M melanoma
[4] = test system: MDA-MB-231 breast
[5] = test system: SF-268 CNS
[6] = test system: SF-295 CNS
[7] = test system: SF-539 CNS
[8] = test system: UACC-257 melanoma
[9] = test system: M14 melanoma
[10] = test system: HCT-15 colon
[11] = test system: HT29 colon
[12] = test system: SNB-75 CNS
[13] = test system: U251 CNS
[14] = test system: SK-MEL-5 melanoma
[15] = test system: LOX IMVI melanoma
[16] = test system: SK-MEL-28 melanoma
[17] = test system: RXF 393 renal
[18] = test system: SNB-19 CNS
[19] = test system: PC-3 prostate
[20] = test system: UACC-62 melanoma

Measured: growth

O=C(/C=C/Nc1ccccc1)c1ccc2c(c1)Nc1ccccc1S2
inactive: [1] 84.3% | [2] 90.6% | [3] 71.5% | [4] 69.2% | [5] 81.2% | [6] 78.1% | [7] 59.9% | [8] 96.7% | [9] 93.8% | [10] 80.4% | [11] 90.4% | [12] 106% | [13] 38% | [14] 96.7% | [15] 79.9% | [16] 100%

O=C1Nc2ccc(F)cc2/C1=C/c1cccc(OCc2ccccc2)c1
inactive: [1] 30.4% | [3] 32.3% | [5] 29.9% | [6] 35.4% | [7] 19.8% | [8] 26.6% | [9] 17.3% | [11] 20.6% | [12] 66.2% | [18] 23.9% | [19] 20.4% | [20] 16.5% | [16] 36.2%
active: [2] 6.34% | [17] -15.9% | [10] 0.287% | [14] -24.7% | [15] -79.5%

Cc1ccc(-c2cc(-c3cc4ccccc4nc3Cl)[nH]c(=S)n2)cc1
active: [14] -11%
inactive: [1] 63.7% | [2] 18.6% | [3] 46% | [17] 28.1% | [5] 77.8% | [6] 45.1% | [7] 55.7% | [8] 66.5% | [9] 15.9% | [10] 30.2% | [11] 43.3% | [12] 66.2% | [18] 71.1% | [19] 53.1% | [20] 21.5% | [15] 53.6% | [16] 47.4%

COc1ccc(C=CC(=O)c2ccc(-n3c(C)nc4c(cnn4-c4ccccc4)c3=O)cc2)cc1
inactive: [1] 83.2% | [2] 12.4% | [3] 60.6% | [17] 84.4% | [5] 92.4% | [6] 65.6% | [7] 77.6% | [8] 74.6% | [9] 53.1% | [10] 53.5% | [11] 71.5% | [12] 98.1% | [18] 81.8% | [13] 74.1% | [19] 65.1% | [14] 27.7% | [20] 50% | [15] 43.9% | [16] 90.4%

Cc1cccc2cc(-c3cc(-c4ccccc4)nc(=S)[nH]3)c(Cl)nc12
inactive: [1] 104% | [2] 38% | [3] 61% | [17] 78.9% | [5] 112% | [6] 64.7% | [7] 82.1% | [8] 77.8% | [9] 33.3% | [10] 53.2% | [11] 86.5% | [12] 103% | [18] 82.2% | [13] 99.1% | [19] 72.5% | [14] 23.6% | [20] 37.5% | [15] 66.9% | [16] 59.8%

Cc1nc2c(cnn2-c2ccccc2)c(=O)n1-c1ccc(NC(=O)c2ccc(F)cc2)cc1
active: [14] -15.4%
inactive: [1] 80.7% | [2] 27.2% | [3] 68.4% | [17] 79.1% | [5] 88.9% | [6] 39.6% | [7] 85.5% | [8] 31.8% | [9] 62.9% | [10] 66.1% | [11] 63.5% | [12] 64.5% | [18] 80.4% | [13] 81.1% | [19] 53.1% | [20] 63.1% | [15] 61.8% | [16] 83.8%

CC(C)C(=O)Nc1ccc(C(=O)NC(=S)Nc2ccc(C(=O)O)cc2)cc1
inactive: [1] 110% | [3] 97% | [4] 104% | [17] 111% | [5] 93.9% | [6] 95.3% | [7] 95.3% | [8] 128% | [9] 105% | [10] 99.7% | [11] 111% | [12] 79.1% | [18] 97.8% | [13] 104% | [19] 101% | [14] 93.8% | [20] 91.5% | [15] 101% | [16] 102%

O=C1Nc2cc(Cl)ccc2/C1=C/c1cccc(OCc2ccc(Br)cc2F)c1
inactive: [3] 33.8% | [8] 45.9% | [18] 28.6% | [16] 36.4%
active: [1] 4.44% | [2] 1.92% | [17] -15.1% | [5] 9.99% | [6] 5.06% | [7] -6.14% | [9] -32.6% | [10] 5.07% | [11] 5.13% | [12] -0.373% | [13] -1.12% | [14] -6.52% | [20] 8.35% | [15] -45.9%

O=C1Nc2cc(Cl)ccc2/C1=C/c1ccc(OCc2ccc(Br)cc2F)cc1
active: [1] -17.5% | [2] 9.64% | [3] -69.5% | [17] -77.4% | [5] -25.9% | [6] -94.9% | [7] -92% | [8] -22.6% | [9] -45.1% | [10] -31.8% | [11] 5.82% | [12] -12.2% | [18] -45.4% | [13] -94.6% | [19] -42.3% | [14] -66.7% | [20] -75.2% | [15] -94.5% | [16] -60.7%

O=c1nc(-c2ccccc2)cc(-c2cc3ccccc3nc2Cl)[nH]1
inactive: [1] 38.4% | [3] 54.9% | [5] 38.2% | [6] 42.2% | [8] 91.2% | [9] 38.6% | [12] 26.5% | [18] 13% | [14] 62.2% | [20] 35.1% | [16] 71.5%
active: [2] -11.9% | [17] -16.1% | [7] -47.4% | [10] -64.1% | [11] -42.5% | [13] -72.7% | [15] -87.7%

COc1ccc2nc(Cl)c(-c3cc(-c4ccccc4)nc(=O)[nH]3)cc2c1
inactive: [1] 26.1% | [3] 83.3% | [17] 58.5% | [5] 60.2% | [6] 64.4% | [7] 11.3% | [8] 105% | [9] 81.9% | [11] 32.2% | [12] 70.1% | [18] 31.5% | [13] 12.6% | [19] 48.8% | [14] 74.2% | [20] 66.8% | [16] 97.7%
active: [2] 4.96% | [10] 0.676% | [15] -46.4%

CCC(C)S(=O)(=O)c1oc(-c2ccc(C)cc2)nc1S(=O)(=O)c1ccccc1 (stereo not drawn)
inactive: [6] 46.9%
active: [1] -89.6% | [3] -96.4% | [4] -88.1% | [17] -98% | [5] -49.1% | [7] -100% | [8] -89.5% | [9] -42% | [10] -72.2% | [11] -71.5% | [12] 3.57% | [18] 0.128% | [13] -95.9% | [19] -60.5% | [14] -86.5% | [20] -94.2% | [15] -94% | [16] -99.8%

COc1ccc2nc(Cl)c(-c3cc(-c4ccccc4)nc(=S)[nH]3)cc2c1
active: [14] 6.49%
inactive: [1] 72.6% | [2] 24.8% | [3] 45.3% | [17] 46.2% | [5] 67.9% | [6] 50.9% | [7] 63.5% | [8] 38.2% | [9] 16.5% | [10] 46.4% | [11] 43.7% | [12] 41.5% | [18] 83.6% | [13] 87.2% | [19] 67.3% | [20] 23.2% | [16] 50%

Cc1ccc(C(=O)Nc2ccc(-n3c(C)nc4c(cnn4-c4ccccc4)c3=O)cc2)cc1
active: [14] 7.05%
inactive: [1] 84.9% | [2] 31.2% | [3] 67.7% | [17] 87.9% | [5] 96.3% | [6] 50.6% | [7] 81.4% | [8] 42% | [9] 73.2% | [10] 75.3% | [11] 71.2% | [12] 82.8% | [18] 82.1% | [13] 90% | [19] 71.6% | [20] 60.8% | [15] 67.2%

Cc1ccc(-c2nc3ccc(C(=O)N=Nc4c(O)[nH]c5ccc(Cl)cc45)cc3[nH]2)cc1
inactive: [6] 10.1% | [7] 33.2% | [8] 81.7% | [10] 67.7% | [11] 13.2% | [14] 22.1% | [20] 22.6%
active: [1] 6.16% | [3] -28.7% | [4] -73% | [17] -68% | [5] -33.4% | [9] 6.09% | [12] -49.3% | [18] -24% | [13] -100% | [19] -51.9% | [15] -100% | [16] -1.61%

O=C(c1ccc([N+](=O)[O-])c([N+](=O)[O-])c1O)n1[nH]c(=O)c2ccccc2c1=O
inactive: [1] 25.4% | [2] 12.8% | [3] 71.7% | [17] 66.7% | [5] 76.9% | [6] 90.9% | [7] 66.6% | [8] 79.9% | [9] 78.6% | [10] 39.1% | [11] 66.7% | [12] 93.5% | [18] 72.9% | [13] 61.1% | [14] 77.8% | [20] 60.3% | [15] 56.6% | [16] 92.7%

C#Cc1ccc(S(=O)(=O)Nc2cccc(-c3csc(NC(C)=O)n3)c2)cc1
inactive: [1] 82.6% | [3] 78.7% | [4] 84.5% | [17] 88.4% | [5] 87.3% | [6] 66.1% | [7] 90.3% | [8] 80% | [9] 92.4% | [10] 67.1% | [11] 71.4% | [12] 60.4% | [18] 83.6% | [13] 81.8% | [19] 62.3% | [14] 43.2% | [20] 48.7% | [15] 54.6% | [16] 89.4%
